mHTT-CaM PPI inh: mutant huntingtin-calmodulin interaction inhibitors – biochemical, AlphaScreen, primary screen. AlphaScreen His-mHTT/GST-CaM binding, luminescence. inhibition, % at 15 µM. P42858. 190,000 tested, 3.6% active
Target sequence (P42858 whole entry, looked up, change not shown): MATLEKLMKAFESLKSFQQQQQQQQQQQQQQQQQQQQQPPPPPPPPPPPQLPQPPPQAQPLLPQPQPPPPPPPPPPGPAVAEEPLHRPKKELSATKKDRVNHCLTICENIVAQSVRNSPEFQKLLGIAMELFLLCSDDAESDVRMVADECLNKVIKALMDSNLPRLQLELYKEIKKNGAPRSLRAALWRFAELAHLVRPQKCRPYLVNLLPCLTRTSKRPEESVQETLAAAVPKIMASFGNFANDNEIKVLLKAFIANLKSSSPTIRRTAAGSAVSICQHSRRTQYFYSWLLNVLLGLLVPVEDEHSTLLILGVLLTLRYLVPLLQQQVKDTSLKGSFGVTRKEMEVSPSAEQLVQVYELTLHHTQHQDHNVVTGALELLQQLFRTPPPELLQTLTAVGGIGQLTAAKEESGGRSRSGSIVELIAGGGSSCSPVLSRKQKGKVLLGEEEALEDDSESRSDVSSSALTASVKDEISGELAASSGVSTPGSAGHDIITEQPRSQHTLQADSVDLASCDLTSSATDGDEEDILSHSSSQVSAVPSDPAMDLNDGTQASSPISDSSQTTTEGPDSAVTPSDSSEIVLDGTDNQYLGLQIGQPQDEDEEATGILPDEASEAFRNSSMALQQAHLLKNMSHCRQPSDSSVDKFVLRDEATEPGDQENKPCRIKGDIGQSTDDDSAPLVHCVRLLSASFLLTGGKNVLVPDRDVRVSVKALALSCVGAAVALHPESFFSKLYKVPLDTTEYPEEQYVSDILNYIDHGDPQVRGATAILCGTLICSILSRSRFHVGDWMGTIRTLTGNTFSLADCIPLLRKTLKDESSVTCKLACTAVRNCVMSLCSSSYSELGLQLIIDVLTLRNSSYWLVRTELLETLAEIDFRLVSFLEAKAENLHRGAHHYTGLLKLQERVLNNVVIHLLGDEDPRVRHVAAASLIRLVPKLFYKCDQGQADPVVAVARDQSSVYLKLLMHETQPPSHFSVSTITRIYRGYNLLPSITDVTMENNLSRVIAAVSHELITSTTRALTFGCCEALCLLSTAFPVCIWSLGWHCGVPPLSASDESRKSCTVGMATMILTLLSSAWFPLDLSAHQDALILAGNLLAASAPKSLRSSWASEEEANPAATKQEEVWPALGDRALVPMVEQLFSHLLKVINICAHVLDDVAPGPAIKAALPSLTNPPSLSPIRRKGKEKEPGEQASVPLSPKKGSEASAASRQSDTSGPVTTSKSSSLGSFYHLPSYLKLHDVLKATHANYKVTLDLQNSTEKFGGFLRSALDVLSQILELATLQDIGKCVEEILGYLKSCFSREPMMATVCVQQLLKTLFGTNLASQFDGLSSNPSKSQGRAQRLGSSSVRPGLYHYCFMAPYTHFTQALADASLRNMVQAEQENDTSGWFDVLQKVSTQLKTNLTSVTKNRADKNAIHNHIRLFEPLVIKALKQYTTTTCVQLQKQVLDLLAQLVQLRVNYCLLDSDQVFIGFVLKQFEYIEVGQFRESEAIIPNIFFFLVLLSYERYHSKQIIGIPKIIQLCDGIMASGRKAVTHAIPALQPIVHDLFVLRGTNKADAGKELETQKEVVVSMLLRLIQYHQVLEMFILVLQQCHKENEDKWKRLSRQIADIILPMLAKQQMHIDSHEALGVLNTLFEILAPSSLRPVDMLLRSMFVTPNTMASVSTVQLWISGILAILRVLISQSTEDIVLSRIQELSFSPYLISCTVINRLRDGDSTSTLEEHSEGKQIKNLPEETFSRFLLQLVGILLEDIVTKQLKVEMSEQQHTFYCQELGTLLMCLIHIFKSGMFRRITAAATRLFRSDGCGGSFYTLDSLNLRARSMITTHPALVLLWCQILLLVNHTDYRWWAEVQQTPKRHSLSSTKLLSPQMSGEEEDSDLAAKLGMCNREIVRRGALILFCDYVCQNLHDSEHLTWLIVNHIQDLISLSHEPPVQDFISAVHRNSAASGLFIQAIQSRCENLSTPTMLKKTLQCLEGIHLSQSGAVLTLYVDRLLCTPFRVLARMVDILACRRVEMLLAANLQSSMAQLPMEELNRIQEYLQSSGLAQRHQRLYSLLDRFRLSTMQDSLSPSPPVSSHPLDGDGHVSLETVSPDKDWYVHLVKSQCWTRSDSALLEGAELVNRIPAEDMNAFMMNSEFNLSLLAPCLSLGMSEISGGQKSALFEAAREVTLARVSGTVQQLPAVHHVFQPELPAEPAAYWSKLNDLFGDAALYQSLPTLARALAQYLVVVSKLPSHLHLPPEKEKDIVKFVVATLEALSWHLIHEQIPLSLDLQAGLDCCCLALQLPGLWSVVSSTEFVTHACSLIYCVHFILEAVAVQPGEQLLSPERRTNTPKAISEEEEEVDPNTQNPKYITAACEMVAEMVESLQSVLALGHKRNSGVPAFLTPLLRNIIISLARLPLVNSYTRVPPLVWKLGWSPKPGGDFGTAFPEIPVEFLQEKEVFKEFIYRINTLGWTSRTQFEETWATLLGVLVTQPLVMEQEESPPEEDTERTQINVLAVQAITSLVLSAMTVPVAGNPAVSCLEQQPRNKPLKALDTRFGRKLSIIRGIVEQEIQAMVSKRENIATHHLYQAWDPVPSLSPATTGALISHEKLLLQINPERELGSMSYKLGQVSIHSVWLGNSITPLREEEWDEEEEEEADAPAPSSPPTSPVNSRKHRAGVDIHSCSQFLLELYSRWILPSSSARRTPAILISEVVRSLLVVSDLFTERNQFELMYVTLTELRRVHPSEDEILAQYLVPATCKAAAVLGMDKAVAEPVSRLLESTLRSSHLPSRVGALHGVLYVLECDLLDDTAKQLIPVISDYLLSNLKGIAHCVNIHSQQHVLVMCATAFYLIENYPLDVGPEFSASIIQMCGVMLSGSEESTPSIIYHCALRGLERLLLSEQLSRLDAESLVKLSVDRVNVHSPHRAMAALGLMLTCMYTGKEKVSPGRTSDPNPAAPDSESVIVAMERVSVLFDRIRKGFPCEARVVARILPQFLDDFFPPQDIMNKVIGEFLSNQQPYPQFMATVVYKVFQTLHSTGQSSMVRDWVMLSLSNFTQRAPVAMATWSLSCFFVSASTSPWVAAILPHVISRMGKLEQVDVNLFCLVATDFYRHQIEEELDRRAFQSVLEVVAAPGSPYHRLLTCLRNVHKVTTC
Pf apPOL block: Pf-apPOL inhibitors, biochemical, fluorescence; Plasmodium falciparum apicoplast DNA polymerase (apPOL); Recombinant Pf-apPOL, molecular beacon fluorescence, 1.5 h; inhibition, % at 10 µM; 210,000 tested, 0.25% active
Of the large screens only hits and unclear results are named; the others gave an inactive call; ! = not confirmed by another sample. This is one part of a sample in which hits are shown more often than they occur. No stated cut-off is given here; in the data, active means inhibition above about 50%; inactive means the rest.

CC(C)c1ccc(-n2ccnc(NC(=O)Nc3ccccc3)c2=O)cc1	none
Cc1ccc(C2C3=C(Nc4ncnn42)c2ccccc2OC3c2ccc(F)cc2)cc1 (stereo not given)	mHTT-CaM PPI inh 51
Cc1oc2cc3oc(=O)c4c(c3cc2c1-c1ccccc1)CCC4	none
CSc1cccc(NC(=O)CN2CCC3(CC2)N=C(c2cccc(C)c2)C(=O)N3)c1	mHTT-CaM PPI inh 70
CCOC(CCn1c(SCC(=O)NC(C)CC)nc2ccccc2c1=O)OCC (stereo not given)	none
Nc1nc(Cn2c(-c3cncs3)nc3ccccc32)nc(N2CCOCC2)n1	none
CCOc1ccccc1C(=O)N1CCc2c(c(C(=O)NCc3ccc(F)cc3)nn2C)C1	mHTT-CaM PPI inh 73
Cc1c(C(C)C)c(N2CCOCC2)n2c(nc3ccccc32)c1C#N	none
CC(C)(C)N=C1Nc2ccccc2NC12CCCN(C(=O)COc1ccc(F)c(F)c1)C2 (stereo not given)	mHTT-CaM PPI inh 100
CN(C)c1ccc(/C=C/c2cc(/C=C/c3ccc(N(C)C)cc3)[n+]3nn(C)nc3n2)cc1	mHTT-CaM PPI inh 100
O=C(c1ccc(F)cc1)N1CCC(Nc2ncnc3c2CCC3)CC1	none
Cc1ccc(NC(=O)CN2CCN(C3c4ccccc4-c4ccccc43)CC2)cc1F	none
COC(=O)Nc1nc(CC(=O)Nc2ccc(F)c(Cl)c2)cs1	none
CSc1cccc(NC(=O)CN2CCC3(CC2)N=C(c2ccc(C)cc2)C(=O)N3)c1	none
Nc1ncnc(Sc2nc3ccccc3o2)c1[N+](=O)[O-]	mHTT-CaM PPI inh 75
COc1cc(OC)c2ccc(=O)oc2c1C(CCN1CCN(c2ccccc2)CC1)c1ccc(N(C)C)cc1 (stereo not given)	mHTT-CaM PPI inh 84
COc1ccc(S(=O)(=O)N2CCN(C(=O)c3ccccc3)CC2)cc1F	none
O=S(=O)(NC1CCCCCC1)c1ccc2nc(-c3ccccc3)[nH]c2c1	none
COc1ccc(S(=O)(=O)N2CCc3nc(NC(=O)CC4CCCC4)sc3C2)cc1	none
CC(=O)N(c1ccc2oc3c(c2c1)CCCC3)S(=O)(=O)c1cccc([N+](=O)[O-])c1	none
Oc1ccc(/C=N\Nc2nncn2/N=C\c2ccc(O)c(O)c2)cc1O	none (no result: Pf apPOL block)
O=C(Cn1c(-c2nnco2)cc2ccccc21)NCc1ccco1	mHTT-CaM PPI inh 69
O=C1CCCC(=O)N1CCS(=O)(=O)N1CCN(Cc2ccc3c(c2)OCO3)CC1	none
Cc1ccc(-c2c(C#N)c(N)n3c(nc4ccccc43)c2C#N)cc1	none
Cc1cc(Sc2ncnc(N)c2[N+](=O)[O-])nc(C)n1	none
Cc1ccc(NC(=O)Cn2[nH]c3c(cnc4ccc(F)cc43)c2=O)cc1C	none
COc1cccc(CNC(=O)N2CCC3(CC2)Nc2cc(F)ccc2-n2cccc23)c1	none
OC1c2ccnn2C(O)c2ccnn21 (stereo not given)	none (no result: mHTT-CaM PPI inh)
CCC(=O)NCCc1csc(C2CCN(C(=O)c3ccc4ccccc4n3)CC2)n1	none
Oc1ccc(Br)c2c1NC(c1ccc(Cl)cc1)C1CC=CC21 (stereo not given)	mHTT-CaM PPI inh 100
Cc1ccnc(N2CCCC(C(=O)NCc3ccccc3C)C2)n1 (stereo not given)	none
CCC(=O)NC(c1ccc(OC)c(OC)c1)c1ccc2cccnc2c1O (stereo not given)	mHTT-CaM PPI inh 100.0, Pf apPOL block 94.1!
O=C1C2C(c3cccc(/C=C/c4ccccc4)c3)CC=CC2C(c2ccc(C(F)(F)F)cc2)N1Cc1ccccc1 (stereo not given)	none
Clc1cccc(CN2CCc3nc(N4CCN(c5ccccc5)CC4)ncc3C2)c1	none
O=C(NC1CCCc2ccccc21)C1CCN(Cc2c[nH]c3ccccc23)CC1 (stereo not given)	mHTT-CaM PPI inh 69.5
Cn1c(=O)c2c(SCc3ccccc3F)nc(-c3ccc([N+](=O)[O-])cc3)nc2n(C)c1=O	none
O=c1c2ccccc2ncn1CCOCCOc1ccc(Br)cc1Cl	none
Cc1ccc(I)cc1S(=O)(=O)n1nnc2ccccc21	none
CN(C)c1ccc(CN2CCc3nc(Nc4ccc5c(c4)OCCO5)ncc3C2)cc1	none
Cn1cnc2cc(CNC(=O)C3CCCC3)ccc21	none
Cc1cccc(-c2cc3n(n2)CCCN(C(=O)Cc2ccccc2F)C3)c1	mHTT-CaM PPI inh 73
Cc1ccc(CNC(=O)c2cc(NC(=O)C(C)C)cc3nc(C)ccc23)cc1	none
COc1ccc(NC(=O)c2cnn(-c3ccccc3)c2NC(=O)c2ccccc2F)c(OC)c1	none
CC/C(=C\c1ccccc1)c1cccc2oc3ccccc3c12	none
O=C1CCCC2=C1C(c1cc([N+](=O)[O-])ccc1O)C1=C(CCCC1=O)N2	none
O=C(CSc1nc2c(c(=O)n1-c1ccccc1)SCC2)Nc1nccs1	none
COCCn1cc2c3c(cccc31)CN(C(=O)Nc1cc(F)cc(F)c1)CC2	none
COc1ccc(C2c3c(-c4ccccc4)n[nH]c3C(=O)N2c2ccccc2)cc1 (stereo not given)	mHTT-CaM PPI inh 59.0
Cc1cc(O)c2c(c1)OC(=Cc1cccnc1)C2=O	none
Cc1ccc[n+](C2C(c3ccc([N+](=O)[O-])cc3)C(C#N)=C(S)NC2(O)C2CC2)c1 (stereo not given)	mHTT-CaM PPI inh 84.0
O=Cc1ccc(OCc2cccc([N+](=O)[O-])c2)c(Cl)c1	none
Cn1cc2c3c(cccc31)CN(C(=O)Nc1ccc(Br)cc1F)CC2	none
O=C(CN1C(=O)C2CCCN2C(=O)c2cc(F)ccc21)NCCN1CCCCCC1 (stereo not given)	none
